# Reference: PubChem BioAssay (Tox21)
# Inconclusive results are not listed. Values without a mark were called inactive. The source made the active and inactive calls. Calls follow the shape of the dose curve; as a rule, active = well fitted inhibition curve with a large enough effect in the repeat runs; inconclusive = weak or mixed curves; inactive = no such curve, though single readings can be large or run the other way.
# Target: Androgen receptor (Homo sapiens) (UniProt P10275)
# Test: qHTS assay to identify small molecule antagonists of the androgen receptor (AR) signaling pathway using the MDA cell line in the presence of 0.5 nM R1881 (AID 1259243)
# Conditions: MDA-kb2 MMTV-luciferase, R1881 0.5 nM, 16 h; series mostly up to 92.4 µM; activity, negative = inhibition: at the top concentration
# Procedure, shortened: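 Inhibition of R1881 (0.5 nM final) induced reporter signal was measured in human MDA-kb2 cells; note the MMTV promoter also responds to GR. Exposure lasted 16 hr at 37C.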
# % is scaled to controls: 0 for no effect and ±100 for the full control effect; potency is read from the fitted curve at half-maximal effect.
# Also: nearly all actives have a fitted effect of over 50% in size.
# Androgen receptor (Homo sapiens), sequence (P10275 whole entry, looked up): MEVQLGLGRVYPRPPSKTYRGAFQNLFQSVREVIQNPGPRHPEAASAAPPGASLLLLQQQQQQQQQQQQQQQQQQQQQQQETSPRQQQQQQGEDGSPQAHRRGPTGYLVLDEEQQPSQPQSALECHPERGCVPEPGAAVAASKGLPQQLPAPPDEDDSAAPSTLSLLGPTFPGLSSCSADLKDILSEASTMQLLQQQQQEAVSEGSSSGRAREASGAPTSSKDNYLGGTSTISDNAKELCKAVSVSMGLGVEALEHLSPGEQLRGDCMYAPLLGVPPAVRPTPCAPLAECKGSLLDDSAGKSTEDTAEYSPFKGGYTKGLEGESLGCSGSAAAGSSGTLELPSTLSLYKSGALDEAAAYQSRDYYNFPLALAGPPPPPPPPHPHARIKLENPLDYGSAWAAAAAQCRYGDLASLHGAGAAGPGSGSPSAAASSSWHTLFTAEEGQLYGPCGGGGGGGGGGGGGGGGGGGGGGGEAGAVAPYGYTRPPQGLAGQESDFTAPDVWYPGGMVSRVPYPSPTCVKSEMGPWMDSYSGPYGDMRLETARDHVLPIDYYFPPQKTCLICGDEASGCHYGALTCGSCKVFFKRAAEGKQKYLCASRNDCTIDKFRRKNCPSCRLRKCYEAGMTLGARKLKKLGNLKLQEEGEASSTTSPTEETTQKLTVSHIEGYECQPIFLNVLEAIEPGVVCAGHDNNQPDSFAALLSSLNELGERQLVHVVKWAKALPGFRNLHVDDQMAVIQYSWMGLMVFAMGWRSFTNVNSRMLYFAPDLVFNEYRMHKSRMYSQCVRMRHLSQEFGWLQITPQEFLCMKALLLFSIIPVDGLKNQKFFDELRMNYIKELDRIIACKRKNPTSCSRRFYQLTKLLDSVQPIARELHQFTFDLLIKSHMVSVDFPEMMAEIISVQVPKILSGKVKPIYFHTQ
Structure (SMILES),"activity, negative = inhibition",Potency
O=C=Nc1cccc(C(F)(F)F)c1,-24.7%,–
CCCCCCCC/C=C\CCCCCCCCCCCC(=O)O,0.131%,–
CC(=O)OCC(=O)NCCCOc1cccc(CN2CCCCC2)c1,9.19% [at 42.5 µM],–
O=C1Cc2cc(Cl)ccc2N1,-1.12% [at 42.5 µM],–
Cc1cc(O)c(C)c(C)c1O,-12.5% [at 42.5 µM],–
C/C=C/C=C/C=O,-10.4%,–
CCCCCCC(C)(C)C(=O)O,2.61%,–
C=C1C[C@@]23CC[C@H]4[C@@](C)(CCC[C@@]4(C)C(=O)O[C@@H]4O[C@H](CO)[C@@H](O)[C@H](O)[C@H]4O)[C@@H]2CC[C@]1(O[C@@H]1O[C@H](CO)[C@@H](O)[C@H](O[C@@H]2O[C@H](CO)[C@@H](O)[C@H](O)[C@H]2O)[C@H]1O[C@@H]1O[C@H](CO)[C@@H](O)[C@H](O)[C@H]1O)C3,1.46%,–
NC1[C@H]2CN(c3nc4c(cc3F)c(=O)c(C(=O)O)cn4-c3ccc(F)cc3F)C[C@@H]12 (stereo partly specified),98.7% [at 42.5 µM],–
O=C(/C=C/c1ccccc1)OCCc1ccccc1,74.9%,–
C[C@@H]1CC(=O)NN=C1c1ccc(NN=C(C#N)C#N)cc1,–,21.1 µM (active)
C[C@@H](O)[C@H]1C(=O)N2C(C(=O)O)=C([C@H]3CCCO3)S[C@H]12,-6.74% [at 42.5 µM],–
O=C(Cn1ccnc1[N+](=O)[O-])NCCO,11.2% [at 42.5 µM],–
O=C1c2ccccc2C(=O)C1c1ccc(Br)cc1,58.6% [at 42.5 µM],–
OC(CCN1CCCC1)(c1ccccc1)C1CCCCC1 (stereo unspecified),-3.04% [at 42.5 µM],–
C=C(C)[C@@H]1CCC2=CCC[C@@H](C)[C@]2(C)C1,–,27.3 µM (active)

Structure (SMILES),"activity, negative = inhibition",Potency
C1COC1,18.2%,–
CC/C=C1/OC(=O)c2ccccc21,-7.94%,–
Cc1cc(C)cc(N)c1,4.55%,–
CS(=O)(=O)c1ccc(-c2cn3ccccc3n2)cc1,92.8% [at 42.5 µM],–
NC(=O)c1ccncc1,7.69%,–
Cc1cscn1,20.7%,–
CC1=Nc2ccc3ccccc3c2C1(C)C,–,19.3 µM (active)
CCOc1cccc(-n2cc(C(=O)N3CCN(c4cc(C(=O)O)c5ccccc5c4)CC3)nc2-c2ccc(C)cc2)c1,-7.05%,–
O=C1Cc2ccccc2N1c1c(Cl)cccc1Cl,–,24.3 µM (active)
CCC(=O)OC,8.89%,–
C=CCc1ccccc1OCC(O)CNC(C)C (stereo unspecified),0.548% [at 42.5 µM],–
OC1(c2ccccc2)CCNCC1,1.28% [at 42.5 µM],–
COC(=O)[C@H]1[C@H]2C[C@@H]3c4[nH]c5cc(OC)ccc5c4CCN3C[C@H]2C[C@@H](OC(=O)/C=C/c2ccc(O)c(OC)c2)[C@@H]1OC,-2.83% [at 42.5 µM],–
O=C(OC(=O)c1ccccc1)c1ccccc1,0.424%,–
C[C@H]1c2cccc(O)c2C(O)=C2C(=O)[C@]3(O)C(O)=C(C(N)=O)C(=O)[C@@H](N(C)C)[C@@H]3[C@@H](O)[C@@H]21,1.13% [at 42.5 µM],–

# Target: Estrogen receptor (Homo sapiens) (UniProt P03372)
# Test: qHTS assay to identify small molecule antagonists of the estrogen receptor alpha (ER-alpha) signaling pathway using the BG1 cell line in the presence of 0.1 nM 17-beta-estradiol (AID 1259244)
# Conditions: VM7Luc4E2 (BG1) ERE-luciferase, antagonist mode, 0.1 nM E2, 22 h; series mostly up to 92.4 µM; activity change, negative = inhibition: at the top concentration
# Procedure, shortened: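 Quantitative high-throughput screen in VM7Luc4E2 cells: compound plus 0.1 nM E2 (final), 22 h, 37C, 5% CO2; ONE-Glo added, 30 min room temperature, luminescence measured.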
# Estrogen receptor (Homo sapiens), sequence (P03372 whole entry, looked up): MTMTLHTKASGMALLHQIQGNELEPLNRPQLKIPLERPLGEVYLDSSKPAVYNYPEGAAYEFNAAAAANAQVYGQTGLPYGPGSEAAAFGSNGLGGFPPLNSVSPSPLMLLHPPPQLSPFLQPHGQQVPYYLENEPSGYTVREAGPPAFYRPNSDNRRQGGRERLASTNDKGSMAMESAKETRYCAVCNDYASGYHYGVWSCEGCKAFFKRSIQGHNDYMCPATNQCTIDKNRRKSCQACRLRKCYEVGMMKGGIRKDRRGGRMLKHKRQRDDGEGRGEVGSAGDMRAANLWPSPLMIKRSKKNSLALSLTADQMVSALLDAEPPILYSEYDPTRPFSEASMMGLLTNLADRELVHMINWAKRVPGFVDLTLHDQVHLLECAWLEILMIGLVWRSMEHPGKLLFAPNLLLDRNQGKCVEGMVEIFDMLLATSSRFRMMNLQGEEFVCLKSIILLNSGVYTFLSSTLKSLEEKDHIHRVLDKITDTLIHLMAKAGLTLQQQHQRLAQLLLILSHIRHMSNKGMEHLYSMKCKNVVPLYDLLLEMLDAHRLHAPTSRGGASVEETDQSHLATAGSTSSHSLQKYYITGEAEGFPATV
Structure (SMILES),"activity change, negative = inhibition",Potency
O=C=Nc1cccc(C(F)(F)F)c1,-14%,–
CCCCCCCC/C=C\CCCCCCCCCCCC(=O)O,2.79%,–
C/C=C(/C(=C/C)c1ccc(O)cc1)c1ccc(O)cc1,-10.1% [at 42.5 µM],–
Cc1cc(O)c(C)c(C)c1O,-12.7% [at 42.5 µM],–
C/C=C/C=C/C=O,0.139%,–
CN(C)CCN1C(=O)c2ccccc2N(C)c2ccccc21,-27.9% [at 42.5 µM],–
CCCCCCC(C)(C)C(=O)O,3.15%,–
C=C1C[C@@]23CC[C@H]4[C@@](C)(CCC[C@@]4(C)C(=O)O[C@@H]4O[C@H](CO)[C@@H](O)[C@H](O)[C@H]4O)[C@@H]2CC[C@]1(O[C@@H]1O[C@H](CO)[C@@H](O)[C@H](O[C@@H]2O[C@H](CO)[C@@H](O)[C@H](O)[C@H]2O)[C@H]1O[C@@H]1O[C@H](CO)[C@@H](O)[C@H](O)[C@H]1O)C3,9.4%,–
COC(=O)C1=C(C)NC(C)=C(C(=O)O[C@@H]2CCCN(Cc3ccccc3)C2)[C@@H]1c1cccc([N+](=O)[O-])c1,-5.66% [at 42.5 µM],–
O=C(/C=C/c1ccccc1)OCCc1ccccc1,65.7%,–
C[C@@H]1CC(=O)NN=C1c1ccc(NN=C(C#N)C#N)cc1,-13.7% [at 42.5 µM],–
C[C@@H](O)[C@H]1C(=O)N2C(C(=O)O)=C([C@H]3CCCO3)S[C@H]12,-3.51% [at 42.5 µM],–
O=C(Cn1ccnc1[N+](=O)[O-])NCCO,14.8% [at 42.5 µM],–
O=C(/C=C/c1ccc(O)c(O)c1)O[C@@H]1C[C@@](OC(=O)/C=C/c2ccc(O)c(O)c2)(C(=O)O)C[C@@H](O)[C@@H]1O,2% [at 42.5 µM],–
O=C1c2ccccc2C(=O)C1c1ccc(Br)cc1,-3.21% [at 42.5 µM],–
Clc1ccc(Nc2nnc(Cc3ccncc3)c3ccccc23)cc1,–,29.8 µM (active)
CCn1cc(C(=O)O)c(=O)c2cc(F)c(N3CCNCC3)cc21,-3.59% [at 42.5 µM],–
C=C(C)[C@@H]1CCC2=CCC[C@@H](C)[C@]2(C)C1,0.388%,–
C1COC1,23.4%,–
CCOc1ccccc1O[C@H](c1ccccc1)[C@H]1CNCCO1,2.83% [at 42.5 µM],–
Cc1cc(C)cc(N)c1,15.3%,–
CCN(CC)CCNC(=O)COc1ccc(OC)cc1,-1.06% [at 42.5 µM],–
CS(=O)(=O)c1ccc(-c2cn3ccccc3n2)cc1,-68.5% [at 42.5 µM],–
Cc1cscn1,18.9%,–
O=C1Cc2ccccc2N1c1c(Cl)cccc1Cl,–,61.1 µM (active)
CCC(=O)OC,1.81%,–
COC(=O)[C@H]1[C@H]2C[C@@H]3c4[nH]c5cc(OC)ccc5c4CCN3C[C@H]2C[C@@H](OC(=O)/C=C/c2ccc(O)c(OC)c2)[C@@H]1OC,-19.4% [at 42.5 µM],–
O=C(OC(=O)c1ccccc1)c1ccccc1,8.02%,–
CCOC(=O)[C@H](CCc1ccccc1)N[C@@H](C)C(=O)N(CC(=O)O)C1Cc2ccccc2C1,-8.4% [at 42.5 µM],–
C[C@H]1c2cccc(O)c2C(O)=C2C(=O)[C@]3(O)C(O)=C(C(N)=O)C(=O)[C@@H](N(C)C)[C@@H]3[C@@H](O)[C@@H]21,-1.2% [at 42.5 µM],–
